Reference: PubChem BioAssay AID1839 (Johns Hopkins Ion Channel Center, 2009)
Hit rate of the full screen: of about 2,400 compounds, about 220 (9.2%) were called active. This is one part of a sample in which actives are shown more often than they occur. A number with no mark means an inactive call.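 How the source made its calls: active means signal change above the mean of dofetilide-free buffer controls plus 3 SD, so a positive margin; inactive means the rest.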

Assay: nonspecific flux effects in parental CHO-K1, confirmation, counter-screen for hERG block protection project, cell-based, CHO-K1 parental line, FluxOR thallium flux (AID 1839);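 further: compounds applied alone with no dofetilide to cells lacking hERG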
Details: CHO-K1 parental cells, FluxOR thallium flux fluorescence; at 10 µM

Row | Structure (SMILES) | signal change vs control minus 3*SD hit threshold (margin above threshold, higher = more increase)
1 | O=C(O)CN1C(=O)c2ccc(Oc3ccc4c(c3)C(=O)N(CC(=O)O)C4=O)cc2C1=O | -18.4%
2 | O=C(NC(=S)N1CCc2ccccc21)c1ccccc1Cl | 9% (active)
3 | NS(=O)(=O)c1ccc(NC(=S)NCc2cccs2)cc1 | -30.2%
4 | COc1ccc(C)cc1NC(=O)Nc1ccc(C(=O)N2CCCC2)cc1 | -20.5%
5 | C=CCn1c(=S)[nH]c2nc3c(cc2c1=O)CCCC3 | -15.7%
6 | COc1ccc(OC)c(NC(=O)C(=O)NNC(=O)C23CC4CC(CC(C4)C2)C3)c1 | 42.5% (active)
7 | C=CCNC(=S)Nc1sc2c(c1C(=O)OCC)CC(C)(CC)OC2 (stereo unspecified) | -1.5%
8 | CCCCCCC1CCC(C(=O)N2CCOCC2)CC1 (stereo unspecified) | -21.3%
9 | COc1ccc(C(=O)CC(=O)C(=O)Nc2ccccc2OC)cc1 | -25.2%
10 | CC(=O)c1ccc(S(=O)(=O)NCc2ccc(C(=O)N(C)CC(=O)Nc3cccc(F)c3)cc2)cc1 | -20.8%
11 | O=c1c(Cc2ccccc2)c(O)nc2n1CCCS2 | -25.5%
12 | CCSc1nc2c(sc3ccccc32)c(=O)n1C(C)C | -0.8%
13 | O=C(O)CCCCn1c(SCc2ccccc2Cl)nc2ccsc2c1=O | -18.4%
14 | COc1cc(NC(=O)CSc2ncnc3sc4c(c23)CCC(C)C4)c(C(=O)O)cc1OC (stereo unspecified) | 29.8% (active)
15 | Cc1ccccc1Cc1c(C)nc2c(C(=O)NCc3ccc4c(c3)OCO4)cnn2c1C | -30.9%
16 | CC(C)Oc1cc(S(=O)(=O)N2CCCCC2)ccc1N | -27.8%
17 | C/C(=N/NC(=O)c1cc2ccccc2cc1O)c1ccco1 | 3.4% (active)
18 | CCn1c(SC(C)C(=O)O)nc2sc3c(c2c1=O)CCC3 (stereo unspecified) | -5.9%
19 | CC(C)NC(=S)N/N=C/c1ccc(C(C)(C)C)cc1 | -20.4%
20 | CCOC(=O)C1CCN(C(=O)COC(=O)c2nn(C)c(=O)c3ccccc23)CC1 | -33.9%
21 | O=C(NC(=S)N1CCCC(C(F)(F)F)C1)c1ccc(F)cc1 (stereo unspecified) | 4.7% (active)
22 | COC(=O)c1ccc(C(=O)NC(=S)Nc2nc3c(s2)CCCC3)cc1 | 2% (active)

Row | Structure (SMILES) | signal change vs control minus 3*SD hit threshold (margin above threshold, higher = more increase)
23 | CCN(CC)C(=S)NC(=O)c1ccc(F)cc1 | -15.9%
24 | CN(C)/C=C/C(=O)c1ccc(Cl)cc1Cl | -23.8%
25 | Cc1ccc(C(=O)CC(=O)c2ccccc2C)c(O)c1 | -34%
26 | Cc1cc(=S)[nH]c2c(C)cccc12 | -20%
27 | Cc1ccc(C(C)NC(=O)c2cccs2)cc1C (stereo unspecified) | -16.2%
28 | FC(F)(F)c1cnc2c(c1)[nH]c(=S)n2-c1ccc(Cl)cc1 | -16.7%
29 | Cc1cccc(NC(=S)NC(=O)c2ccco2)c1C | 20% (active)
30 | CC(C)(C)NC(=O)CN(C(=O)CS(=O)CC(=O)Nc1ccc(F)cc1)c1cccc(F)c1 (stereo unspecified) | -27.9%
31 | CN(C(=S)NC(=O)c1ccc(F)cc1)C1CCCCC1 | -31.9%
32 | O=C(NC(=S)N1CCCc2ccccc21)c1ccc([N+](=O)[O-])cc1 | -14.7%
33 | CC(C)c1nc2sc3c(=S)nc[nH]c3c2c2c1CCC2 | -10.6%
34 | Cc1ccccc1Cn1nc(C)c(NC(=O)c2ccccc2)c1C | 11.5% (active)
35 | CC(NC(=S)NC1CCCCC1)c1ccccc1 (stereo unspecified) | -19.6%
36 | O=C1C(c2ccccc2)C(c2ccccc2)NC(c2ccccc2)C1c1ccccc1 (stereo unspecified) | -27.2%
37 | Cc1nnc(NC(=O)CN2CCN(Cc3ccc(F)cc3Cl)CC2)s1 | -35.7%
38 | CCOc1cc(N2CCOCC2)c(OCC)cc1NC(=O)Cc1ccccc1 | -13.5%
39 | CCCCN(CCCC)C(=S)NC(=O)c1ccccc1Cl | 39.6% (active)
40 | O=C(Nc1cccc(N=Cc2cc(Cl)cc(Br)c2O)c1)c1ccco1 | -5.5%
41 | CC(=O)Nc1ccccc1C(=O)C(=O)Nc1ccccc1 | -32.8%
42 | COc1ccc(N2CCN(C(=S)NC(=O)c3cccs3)CC2)c([N+](=O)[O-])c1 | -27.4%
43 | O=C(NC(=S)Nc1ccc(N2CCCCC2)cc1)c1cccs1 | -2.8%
44 | CCOC(=O)c1c(C)[nH]c(C)c1S(=O)(=O)N1CCCCC1 | -27.3%

Row | Structure (SMILES) | signal change vs control minus 3*SD hit threshold (margin above threshold, higher = more increase)
45 | Cc1cccc(N2CCN(C(=O)Cc3c(C(=O)O)[nH]c4ccc(Cl)cc34)CC2)c1C | -33.6%
46 | CC(NC(=O)c1ccc(F)cc1)c1ccc2c(c1)CCCC2 (stereo unspecified) | -12.8%
47 | CCOc1ccc(C(C)NC(=S)NC2CCCCC2)cc1 (stereo unspecified) | -15.5%
48 | CC(C)Cn1c(=S)[nH]c2cc(Cl)ccc21 | -22.1%
49 | COCc1cc(C)nc(OCC(=O)N/N=C/c2ccc(-c3cc([N+](=O)[O-])ccc3Cl)o2)c1C#N | -29.8%
50 | Cn1nc(C(=O)Nc2ccc3c(c2)OCO3)c2ccccc2c1=O | -35.3%
51 | Cc1cc(C)cc(-n2ncc3c2CCCC3NC(=O)c2csnn2)c1 (stereo unspecified) | -40.3%
52 | CCCOc1ccc(OC(=O)c2ccc(Br)o2)cc1 | -5.2%
53 | Cc1cccc(N=Cc2cc(Br)cc(Cl)c2O)c1 | 3.2% (active)
54 | CC(NC(=O)C1CCN(S(=O)(=O)c2cccc3cccnc23)CC1)c1ccccc1 (stereo unspecified) | -31.3%
55 | O=c1c2ccc(Cl)cc2[nH]c(=S)n1CCC1=CCCCC1 | 4.8% (active)
56 | CCCCCN(C(=O)CCC(=O)OCC(=O)N(C)C1CCCCC1)c1c(N)n(CCCC)c(=O)[nH]c1=O | -20.9%
57 | Cc1ccc(OCc2ccoc2C(=O)O)cc1C | -4.5%
58 | O=C(NC(=S)Nc1ccccc1)c1ccc(Br)o1 | -17.9%
59 | CC(=O)Nc1ccc(NC(=O)CSc2ncc(C(=O)Nc3ccc(Cl)cc3)c(=O)n2C)cc1 | -22.1%
60 | S=c1[nH]cnc2scc(-c3ccc(Br)cc3)c12 | -22%
61 | CC(C)CN1C(=O)/C(=C/c2cccs2)NC1=S | 32% (active)
62 | CCCCC1(O)CC(C(F)(F)F)=NN1C(=O)COc1ccccc1 (stereo unspecified) | -36.4%
63 | CCOC(=O)c1sc2nc(C)[nH]c(=S)c2c1C | -9.2%
64 | Cc1noc(C)c1-c1nnc(-c2ccc(C(F)(F)F)cc2)o1 | -18.1%
65 | CN(c1ccccc1)S(=O)(=O)c1ccc(Cl)c(C(=O)Nc2nn[nH]n2)c1 | -24.2%
66 | O=Cc1cc(-c2ccccc2)[nH]c1-c1ccccc1 | -28.6%
